Measurements: ChEMBL document CHEMBL3988442, “University of Dundee, Small-Polar-MMV Screening Library” (2021)
For some of these results: Results with a measured potency or affinity are listed apart.

Assays:
Set-up in all cases: scale not given: direction of the effect not stated beside the values
[1] = target: Protein translocase subunit SecA (Escherichia coli (strain K12)) (UniProt P10408); test: Assay to Identify E. coli SecA ATPase Inhibitors; assay type: functional; settings: 30 µM
[2] = target: T1, Ubiquitin-activating enzyme e1, putative (Leishmania donovani (strain BPK282A1)) (UniProt E9BSI1); test: Leishmania donovani Ubiquitin Activating Enzyme (LdE1); assay type: functional; settings: 30 µM
T1 sequence (whole entry): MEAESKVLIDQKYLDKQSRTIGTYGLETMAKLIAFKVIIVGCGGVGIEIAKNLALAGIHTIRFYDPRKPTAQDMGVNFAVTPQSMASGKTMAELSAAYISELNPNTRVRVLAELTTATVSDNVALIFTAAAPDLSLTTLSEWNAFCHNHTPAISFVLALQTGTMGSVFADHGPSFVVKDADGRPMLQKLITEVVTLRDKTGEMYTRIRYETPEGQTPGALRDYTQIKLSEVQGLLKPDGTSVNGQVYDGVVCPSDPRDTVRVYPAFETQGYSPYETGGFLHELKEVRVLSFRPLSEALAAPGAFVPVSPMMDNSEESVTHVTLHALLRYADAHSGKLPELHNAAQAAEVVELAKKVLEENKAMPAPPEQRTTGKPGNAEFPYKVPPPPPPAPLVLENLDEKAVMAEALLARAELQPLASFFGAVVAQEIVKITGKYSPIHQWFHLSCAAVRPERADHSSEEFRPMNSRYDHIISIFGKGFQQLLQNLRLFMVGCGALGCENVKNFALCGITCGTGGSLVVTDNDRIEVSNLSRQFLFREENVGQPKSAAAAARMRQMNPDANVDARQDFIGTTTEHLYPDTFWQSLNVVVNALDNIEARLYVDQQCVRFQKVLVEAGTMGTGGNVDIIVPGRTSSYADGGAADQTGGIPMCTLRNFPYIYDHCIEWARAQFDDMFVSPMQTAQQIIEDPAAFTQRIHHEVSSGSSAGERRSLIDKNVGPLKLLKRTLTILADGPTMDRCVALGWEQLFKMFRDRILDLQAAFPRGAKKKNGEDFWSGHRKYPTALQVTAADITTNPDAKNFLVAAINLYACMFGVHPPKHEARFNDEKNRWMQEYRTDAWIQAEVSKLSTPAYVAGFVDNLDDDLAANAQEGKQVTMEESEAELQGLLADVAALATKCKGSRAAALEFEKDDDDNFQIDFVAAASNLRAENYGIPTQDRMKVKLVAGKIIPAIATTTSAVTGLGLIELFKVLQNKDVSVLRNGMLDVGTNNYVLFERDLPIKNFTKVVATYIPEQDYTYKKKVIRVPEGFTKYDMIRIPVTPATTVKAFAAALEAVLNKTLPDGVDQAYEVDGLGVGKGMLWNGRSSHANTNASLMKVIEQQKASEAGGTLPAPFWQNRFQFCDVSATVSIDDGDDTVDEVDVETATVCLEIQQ

[3] = target: AMP-activated protein kinase, AMPK (Homo sapiens) (UniProt P54646+O43741+P54619+Q9UGJ0+Q9Y478+Q13131+Q9UGI9); test: AMP-dependent Kinase enzyme assay. An in vitro enzyme assay that detects ADP turnover that is directly proportional to AMPK activity. This uses naive AMPK that is activated during the assay with MK-8722; assay type: functional; settings: 30 µM
[4] = target: Sialic acid-binding Ig-like lectin 9 (Homo sapiens) (UniProt Q9Y336); test: Hs-Siglec9 ALPHAscreen SOP 20170721; settings: 10 µM
[5] = system: Trypanosoma cruzi; test: Trypanosoma cruzi phosphomannomutase and mannose-1-phosphate guanylyltransferase assay; assay type: functional; settings: 10 µM
[6] = target: T2, Arginase-2, mitochondrial (Homo sapiens) (UniProt P78540); test: in vitro enzyme assay to detect the production of urea directly proportional to the activity of Arginase II; assay type: functional; settings: 33.3 µM; also: in the data most compounds retested in dose-response had high values
T2 sequence (whole entry): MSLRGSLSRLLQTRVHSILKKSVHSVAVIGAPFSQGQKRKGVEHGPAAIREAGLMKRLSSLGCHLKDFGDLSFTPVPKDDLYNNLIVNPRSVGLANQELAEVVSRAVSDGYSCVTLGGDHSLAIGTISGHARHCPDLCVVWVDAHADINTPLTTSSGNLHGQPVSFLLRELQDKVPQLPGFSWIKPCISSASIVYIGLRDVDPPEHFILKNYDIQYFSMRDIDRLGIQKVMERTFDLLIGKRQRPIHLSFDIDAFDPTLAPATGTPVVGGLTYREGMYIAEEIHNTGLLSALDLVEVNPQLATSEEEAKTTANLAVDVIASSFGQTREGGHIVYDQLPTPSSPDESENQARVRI

[7] = target: T3, Proteasome subunit beta (Trypanosoma cruzi) (UniProt O96673); test: Trypanosoma cruzi proteasome chymotrypsin-like activity (TcProtChymo) assay.; also: in the data most compounds retested in dose-response had high values; assay type: functional; settings: 9.37 µM
T3 sequence (whole entry): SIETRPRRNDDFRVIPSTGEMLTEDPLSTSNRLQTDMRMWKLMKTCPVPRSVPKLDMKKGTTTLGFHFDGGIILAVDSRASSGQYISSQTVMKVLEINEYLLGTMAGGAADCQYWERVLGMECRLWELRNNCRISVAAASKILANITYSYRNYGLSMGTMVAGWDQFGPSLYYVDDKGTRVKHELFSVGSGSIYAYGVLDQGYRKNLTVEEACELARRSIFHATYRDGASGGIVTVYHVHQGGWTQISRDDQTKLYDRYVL

[8] = organism: Homo sapiens; test: To identify inhibition of the IFN signalling (Jak-Stat) pathway via expression of an eGFP reporter gene under the control of an IFN-stimulated response element (ISRE) containing MxA promoter.; assay type: functional; settings: 30 µM
[9] = target: T4, Tyrosyl-tRNA synthetase, putative (Trypanosoma cruzi (strain CL Brener)) (UniProt Q4DSP6); test: Trypanosoma cruzi tyrosyl tRNA synthetase (TcYRS) _High Tyrosine SOP; assay type: functional; settings: 30 µM; also: in the data most compounds retested in dose-response had high values
T4 sequence (whole entry): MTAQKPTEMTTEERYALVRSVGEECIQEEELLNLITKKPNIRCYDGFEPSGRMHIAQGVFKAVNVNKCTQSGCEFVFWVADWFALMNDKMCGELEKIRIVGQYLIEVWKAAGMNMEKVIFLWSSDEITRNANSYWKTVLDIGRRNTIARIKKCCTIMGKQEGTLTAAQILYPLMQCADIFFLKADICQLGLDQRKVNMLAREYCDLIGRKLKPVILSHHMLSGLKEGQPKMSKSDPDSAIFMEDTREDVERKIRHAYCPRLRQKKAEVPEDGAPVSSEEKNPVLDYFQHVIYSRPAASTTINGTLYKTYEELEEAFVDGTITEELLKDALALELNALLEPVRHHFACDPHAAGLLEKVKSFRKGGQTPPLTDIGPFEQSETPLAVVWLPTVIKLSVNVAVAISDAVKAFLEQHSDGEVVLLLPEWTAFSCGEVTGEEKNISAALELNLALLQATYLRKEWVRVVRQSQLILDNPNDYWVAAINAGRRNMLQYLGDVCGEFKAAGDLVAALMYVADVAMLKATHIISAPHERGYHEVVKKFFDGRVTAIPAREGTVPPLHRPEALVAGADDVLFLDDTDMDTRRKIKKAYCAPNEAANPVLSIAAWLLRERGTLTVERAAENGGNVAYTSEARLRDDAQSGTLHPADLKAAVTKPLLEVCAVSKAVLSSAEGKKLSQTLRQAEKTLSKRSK

[10] = target: T4, Tyrosyl-tRNA synthetase, putative (Trypanosoma cruzi (strain CL Brener)); test: Trypanosoma cruzi tyrosyl tRNA synthetase (TcYRS) SOP; assay type: functional; settings: 30 µM
[11] = target: Chromo domain-containing protein 1 (Saccharomyces cerevisiae (strain ATCC 204508 / S288c) (Baker's yeast)) (UniProt P32657); test: ScCHD-1 Enzyme Inhibition Assay; assay type: functional; settings: 30 µM; also: in the data most compounds retested in dose-response had high values
Chromo domain-containing protein 1 (Saccharomyces cerevisiae (strain ATCC 204508 / S288c) (Baker's yeast)), sequence (P32657 whole entry, the tested form may be a part): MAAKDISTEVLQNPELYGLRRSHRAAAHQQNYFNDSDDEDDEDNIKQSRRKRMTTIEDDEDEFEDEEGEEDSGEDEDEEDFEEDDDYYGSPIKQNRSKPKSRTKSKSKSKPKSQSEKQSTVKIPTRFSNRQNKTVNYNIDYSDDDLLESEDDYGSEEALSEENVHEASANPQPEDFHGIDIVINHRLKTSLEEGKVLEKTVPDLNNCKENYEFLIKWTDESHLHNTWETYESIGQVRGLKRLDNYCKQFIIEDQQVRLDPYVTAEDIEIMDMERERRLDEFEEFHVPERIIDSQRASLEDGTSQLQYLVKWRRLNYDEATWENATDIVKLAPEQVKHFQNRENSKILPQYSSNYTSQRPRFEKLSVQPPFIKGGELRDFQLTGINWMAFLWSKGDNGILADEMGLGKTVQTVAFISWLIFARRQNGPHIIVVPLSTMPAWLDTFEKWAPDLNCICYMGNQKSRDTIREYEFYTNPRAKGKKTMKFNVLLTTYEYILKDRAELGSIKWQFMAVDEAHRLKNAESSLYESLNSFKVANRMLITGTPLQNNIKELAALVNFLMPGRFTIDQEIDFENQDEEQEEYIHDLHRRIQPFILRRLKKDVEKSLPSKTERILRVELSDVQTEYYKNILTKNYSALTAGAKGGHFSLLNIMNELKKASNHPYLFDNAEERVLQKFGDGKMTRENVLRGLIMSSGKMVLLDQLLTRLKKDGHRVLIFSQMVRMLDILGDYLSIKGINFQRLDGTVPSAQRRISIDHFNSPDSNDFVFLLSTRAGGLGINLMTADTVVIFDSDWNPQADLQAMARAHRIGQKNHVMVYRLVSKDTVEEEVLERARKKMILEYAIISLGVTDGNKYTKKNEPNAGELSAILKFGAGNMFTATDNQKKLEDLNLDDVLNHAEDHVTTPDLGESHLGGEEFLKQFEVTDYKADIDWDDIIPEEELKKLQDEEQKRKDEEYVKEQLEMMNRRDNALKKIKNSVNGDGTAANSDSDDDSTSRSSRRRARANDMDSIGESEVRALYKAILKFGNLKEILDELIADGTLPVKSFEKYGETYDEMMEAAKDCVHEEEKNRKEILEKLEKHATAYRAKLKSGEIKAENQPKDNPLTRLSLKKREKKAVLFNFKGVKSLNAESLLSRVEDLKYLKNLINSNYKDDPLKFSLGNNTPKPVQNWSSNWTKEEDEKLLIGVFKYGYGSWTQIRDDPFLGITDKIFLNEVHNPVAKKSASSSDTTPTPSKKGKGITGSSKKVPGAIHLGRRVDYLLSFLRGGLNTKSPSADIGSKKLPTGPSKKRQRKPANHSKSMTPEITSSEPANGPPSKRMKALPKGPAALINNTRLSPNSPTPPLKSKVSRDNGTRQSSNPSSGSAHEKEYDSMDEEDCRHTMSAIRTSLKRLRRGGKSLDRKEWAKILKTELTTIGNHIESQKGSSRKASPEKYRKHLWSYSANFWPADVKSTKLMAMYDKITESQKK

Protein translocase subunit SecA (Escherichia coli (strain K12)), sequence (P10408 whole entry): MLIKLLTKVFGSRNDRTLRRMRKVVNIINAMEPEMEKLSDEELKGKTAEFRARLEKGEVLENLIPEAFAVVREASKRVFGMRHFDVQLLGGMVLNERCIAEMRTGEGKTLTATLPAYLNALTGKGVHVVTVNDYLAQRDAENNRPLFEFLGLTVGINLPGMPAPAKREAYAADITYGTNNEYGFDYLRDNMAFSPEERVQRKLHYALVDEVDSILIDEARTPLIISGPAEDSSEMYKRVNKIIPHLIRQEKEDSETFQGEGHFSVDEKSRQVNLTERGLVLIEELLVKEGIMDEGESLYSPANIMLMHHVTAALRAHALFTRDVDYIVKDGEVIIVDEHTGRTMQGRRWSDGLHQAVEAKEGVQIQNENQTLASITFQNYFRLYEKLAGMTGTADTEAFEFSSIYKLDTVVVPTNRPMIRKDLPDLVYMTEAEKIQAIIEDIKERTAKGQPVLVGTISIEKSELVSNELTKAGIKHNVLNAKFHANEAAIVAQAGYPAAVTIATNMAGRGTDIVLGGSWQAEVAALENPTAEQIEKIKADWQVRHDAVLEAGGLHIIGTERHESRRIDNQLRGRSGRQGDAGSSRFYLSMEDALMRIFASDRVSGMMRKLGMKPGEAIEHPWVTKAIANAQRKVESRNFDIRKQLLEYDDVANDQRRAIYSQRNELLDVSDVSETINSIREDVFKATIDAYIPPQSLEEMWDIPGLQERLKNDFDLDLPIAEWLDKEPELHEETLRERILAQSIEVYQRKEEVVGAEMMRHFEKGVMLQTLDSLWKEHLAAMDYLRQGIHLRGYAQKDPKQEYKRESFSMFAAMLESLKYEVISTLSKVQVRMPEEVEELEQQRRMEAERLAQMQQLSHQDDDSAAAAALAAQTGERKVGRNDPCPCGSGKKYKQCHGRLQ
Sialic acid-binding Ig-like lectin 9 (Homo sapiens), sequence (Q9Y336 whole entry): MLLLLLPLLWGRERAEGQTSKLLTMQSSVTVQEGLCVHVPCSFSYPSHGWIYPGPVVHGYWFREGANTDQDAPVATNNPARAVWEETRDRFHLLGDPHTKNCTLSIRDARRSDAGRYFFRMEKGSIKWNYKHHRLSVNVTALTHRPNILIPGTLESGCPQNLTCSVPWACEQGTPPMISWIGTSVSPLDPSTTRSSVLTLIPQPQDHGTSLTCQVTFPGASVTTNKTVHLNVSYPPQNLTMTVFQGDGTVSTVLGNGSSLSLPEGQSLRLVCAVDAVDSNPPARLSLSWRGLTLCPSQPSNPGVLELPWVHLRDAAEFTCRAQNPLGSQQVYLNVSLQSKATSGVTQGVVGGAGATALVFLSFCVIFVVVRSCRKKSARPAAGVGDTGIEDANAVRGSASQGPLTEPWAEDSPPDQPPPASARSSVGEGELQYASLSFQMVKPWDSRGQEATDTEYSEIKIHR

SMILES	Percent Effect [1] [%]	Percent Effect [2] [%]	Percent Effect [3] [%]	Percent Effect [4] [%]	Percent Effect [5] [%]	Percent Effect [6] [%]	Percent Effect [7] [%]	Percent Effect [8] [%]	Percent Effect [9] [%]	Percent Effect [10] [%]	Percent Effect [11] [%]
COc1ccc(C(=O)N2CCC(Nc3cccnn3)CC2)c(OC)c1	1.87	-3.8	3.46	2.44	-4.41	5.38	0.858	0.418	-1.04	2.53	-16
O=C1CC(c2cccs2)c2cnn(C3CCCC3)c2N1 (stereo not drawn)	-5.95	-5.33	6.01	-6.09	-6.13	-4.69	6.97	10.9	-2.73	-6.17	1.62
O=C(COCc1nc(-c2ccncc2)no1)NC1CCCCC1	-6.1	7.79	1.21	9.68	2.46	0	7.65	5.36	7.53	13.6	-2.34
CN1CCC(c2cccc(Cc3ccc(F)cc3)n2)CC1	-4.16	-1.35	11.1	-2.02	0.395	-6.26	6.08	2.47	2.15	-1.3	-7.17
CC1=Nc2c(c(=O)[nH]n2C2CCOCC2)C(c2cccc(Br)c2)S1 (stereo not drawn)	-5.02	12	-9.43	-0.93	1.97	82.6	14.1	30.4	9.52	20.5	-11.4
O=C(Cc1ccsc1)N1CCn2cc(CN3CCCC3)nc2C1	-1.1	8.22	-4.43	11.5	8.33	-9.98	20.1	-16	14.6	23.5	-4.19
CC(CNCc1ccncc1)Oc1ccccn1 (stereo not drawn)	-0.77	9.33	-1.66	5.01	0	-15.3	13.9	2.27	4.23	7.69	-10.8
CN(CC1CCCCO1)C(=O)c1ccnc(OC2CCC2)c1 (stereo not drawn)	3.17	0	-6.16	1.71	6.18	10.9	8.62	29.6	-1.59	0	-2.67
